From PubChem BioAssay
An excerpt weighted towards active compounds, which were near 7.9% of everything screened.
FMDV inh = blocks foot and mouth disease virus. 410,000 tested, 1.2% active. Potency, µM (doses to about 57.9 µM), inactives show top-dose activity change, negative = inhibition, hits mostly inhibitors. FMDV antiviral cell-based qHTS. AID 1159524; calls by dose curve; tested in HEK293T cells; also: read-out not given here; potency is read from the fitted curve at half-maximal effect; nearly all actives have a fitted effect of over 45% in size
HCMV antiviral = inhibitors of human cytomegalovirus. AID 1259415. HFF cells, HCMV-luciferase reporter, 72 h; stronger effect = lower value. 410,000 tested, 4.5% active. activity change, negative = inhibition, % at 57.5 µM; in the data active = activity change below about -60%; inconclusive = no clear call, values can overlap the other calls; inactive = above about -39%
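Human foreskin fibroblasts infected with luciferase-reporter HCMV at MOI 1 PFU/cell, compounds at two doses. Luciferase measured 72 h post infection; normalized to buffer-only basal and Salinomycin (10uM) controls.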
LASV entry inh = Lassa virus entry inhibition. AID 540256. 300,000 tested, 1.2% active. Potency, µM (highest dose often 37.9 µM), inactives show top-dose activity change, negative = inhibition, hits mostly inhibitors. Lassa virus pseudotype entry inhibition, cell reporter; calls by dose curve; tested in HEK293 cells; also: potency is read from the fitted curve at half-maximal effect; nearly all actives have a fitted effect of over 50% in size
HCV inhibitor = blocks hepatitis C virus. Huh7.5.1 HCVcc-Cre infection, luciferase reporter, 44 h. Potency, µM (titrated, usually from 41.8 µM), for the others: at the top dose activity change, negative = inhibition, most hits filed as inhibitors. 340,000 tested, 3.4% active. AID 651820; active = well fitted inhibition curve with a large enough effect; inconclusive = small, poorly fitted or top-dose-only effect, or another doubt; inactive = no such curve, though single readings can be large or run the other way; also: potency is read from the fitted curve at half-maximal effect
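Infectious HCVcc-Cre (~0.5 moi) was added to cells just after compound, with cells seeded 4 h earlier at 1,000 per well. Luciferase activity after 44 h culture reported infection; substrate was incubated 15 min at room temperature before reading.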
MARV entry inh = Marburg virus entry inhibition | Marburg virus pseudotyped entry inhibition, cell reporter | Potency, µM (highest dose often 37.8 µM), inactives show top-dose activity change, negative = inhibition, hits mostly inhibitors | AID 540276 | 300,000 tested, 1.8% active; calls by dose curve; tested in HEK293 cells; also: potency is read from the fitted curve at half-maximal effect
* hit, by the source's call; ? = inconclusive; . = no result shown; ! = repeats disagree; [ ] = remark or other dose. % is scaled to controls: 0 for no effect and ±100 for the full control effect.

SMILES	FMDV inh	HCMV antiviral	LASV entry inh	HCV inhibitor	MARV entry inh
O=[N+]([O-])c1cc(S(=O)(=O)N2CCCC2)ccc1NCCc1ccccc1	-23%	-29	19%	15%	8%
Cc1c(CNC2CCCCCC2)c(C(=O)O)c(C)n1Cc1ccc(F)cc1Cl	0%	-2	3%[46.1 µM]	.	2%[46.1 µM]
CCn1c(SCc2ccc(F)cc2Cl)nnc1-c1nonc1NC(C)=O	0%	-2	-13%[46.1 µM]	.	2%[46.1 µM]
COc1ccc(-c2cc(C(F)(F)F)n3nc(C(=O)Nc4cccc(Cl)c4Cl)cc3n2)cc1OC	-11%	-4	21%[46.1 µM]	.	.
O=C(NC[C@@H]1CCCN2CCCC[C@H]12)c1cnn(-c2nccc(-c3ccco3)n2)c1C1CC1	-9%	.	.	.	.
CC1(C)Cc2c(sc3nc(N/N=C/c4ccccc4)[nH]c(=O)c23)CO1	?	?	-1%	0%	?
CC1CCN(C(=O)c2ccc(Br)c(S(=O)(=O)N3CCOCC3)c2)CC1	0%	-31	1%	4%	8%[46.1 µM]
CCn1c(SCC(=O)Nc2ccccc2N2CCCCC2)nc2c1c(=O)n(C)c(=O)n2C	?	-69*	5%	?	?
CC(C)N1CC(O)=C(c2nc3ccccc3c(=O)[nH]2)C1=N	16%	-10	9%	6%	-3%
COCCCn1c(-c2cccc(Cl)c2)nc2c1c(=O)[nH]c(=O)n2Cc1ccccc1	-12%	-32	?	-26%	-1%[46.1 µM]
CCN1C(=O)CC(CC(=O)N2CCC(c3nc4ccc(F)cc4[nH]3)CC2)(c2ccccc2C)C1=O (stereo not drawn)	-11%	.	.	.	.
Cc1ccc(-c2nc(SCC(=O)Nc3cc(S(=O)(=O)N4CCCCC4)ccc3Cl)n[nH]2)cc1	-25%	6	?	?	16µM*
COc1ccc(Cn2c(=O)[nH]c3cc(C(=O)N4CCN(c5ccccc5F)CC4)ccc3c2=O)cc1	-10%	-14	.	?	-1%[46.1 µM]
COc1ccc(NC(=O)CSc2c3c(nc4ccccc24)CCC3)c(OC)c1	?	19	-15%[46.1 µM]	-20%	2.2µM*
CC1(C)CC(/C=C/c2ccccc2)=Nc2ccccc2N1	0%	-78*	.	-19%	.
Cc1cccc(OCC(=O)NNC(=O)C2CCN(c3ncnc4sc(C)c(C)c34)CC2)c1	28µM*	-39	-1%	-13%	-29%
COc1ccc(C(CCNCc2ccc(F)cc2)c2ccc(F)cc2)cc1 (stereo not drawn)	23%	?	?	?	15µM*
COc1ccc(-c2cc(C(=O)NC(C)c3ccccc3)c3cc(C(C)C)ccc3n2)cc1 (stereo not drawn)	-7%	3	5%[46.1 µM]	.	.
CCc1ccc2c(c1)c(=O)c(S(=O)(=O)c1ccccc1)cn2CC(=O)Nc1cc(C)ccc1C	-7%	-14	17%[46.1 µM]	.	5%[46.1 µM]
CCCC[C@@H](CN[C@H](C)CNC)NCC1CCC(C(C)(C)C)CC1 (stereo partly drawn)	-15%	-87*	.	?	.
CS(=O)(=O)CCNCc1ccc(-c2ccc3ncnc(Nc4ccc(OCc5cccc(F)c5)c(C(F)(F)F)c4)c3c2)o1	.	.	20µM*	.	.
O=C1NNC(c2ccccc2)=N/C1=C\c1ccco1	-19%	15	11%[46.1 µM]	6%	3%[46.1 µM]
CC(=O)N(CCC(Cc1ccccc1)c1ccc2c(c1)OCO2)Cc1ccc(Cl)cc1 (stereo not drawn)	?	-33	?	11µM*	?
O=C(NCc1nnc(SCc2ccc(F)cc2)n1-c1ccccc1)C12CC3CC(CC(C3)C1)C2	40µM*	46	?	-27%	?
CCCCNC(=O)c1ccc2c(=O)n(-c3ccccc3)c(=O)[nH]c2c1	4%	-3	9%[46.1 µM]	.	10%[46.1 µM]
SMILES	FMDV inh	HCMV antiviral	LASV entry inh	HCV inhibitor	MARV entry inh
COc1ccccc1N(C)c1cc2c(c3c1ccn3C)C1CCC2C1 (stereo not drawn)	-10%	-89*	.	.	?
C=C1N(S(=O)(=O)C(F)(F)F)CCC12CN(S(=O)(=O)c1ccc(C)cc1)c1ccccc12 (stereo not drawn)	.	-70*	.	.	.
O/N=C/c1ccc(-c2cc(Cl)ccc2Cl)o1	0%	-62*	3%	?	-1%
NC(=O)c1cc2ccc(O)cc2oc1=Nc1ccccc1	4%	-82*	?	13%	-3%
Cc1c2cnn(CC(=O)Nc3ccc(F)cc3F)c(=O)c2c(C)n1Cc1cccc(Cl)c1	?	-8	22%[46.1 µM]	.	21%[46.1 µM]
CCCc1cc(C(=O)Nc2c(C)nn(Cc3ccc(Cl)c(Cl)c3)c2C)no1	?	-34	?	.	?
COC(=O)C1CCC(=O)N1C(c1ccc(OC)cc1)c1cc(OC)c(OC)c(OC)c1 (stereo not drawn)	0%	-81*	?	?	?
Cc1nn(C)c2c1c(-c1ccccc1)cc(=O)n2C(C)C(=O)NCc1ccc(F)cc1 (stereo not drawn)	-16%	-4	?	.	.
CCC1CCCCN1CCCNC(=O)c1ccc2c(c1)N(Cc1ccccc1F)C(=O)c1ccccc1S2(=O)=O (stereo not drawn)	-7%	-101*	?	.	?
CCCn1c2ccccc2c2cnn(CC(=O)N(CCCOC(C)C)Cc3ccco3)c(=O)c21	?	-27	?	.	.
OCCC1CN(Cc2cnc(-c3ccccc3)s2)CCN1C1CCCC1 (stereo not drawn)	-27%	-66*	0%	?	?
Cc1ccc(CSc2nc3ccc(NC(=O)C(C)C)cc3s2)cc1	1%	-13	-27%[46.1 µM]	.	?
COc1cc(-c2nccc3[nH]nc(-c4ccncc4)c23)cc(OC)c1OC	.	-9	.	.	.
Cc1ccc(CSc2ccc3nnc(-c4cccnc4)n3n2)cc1	?	123	3%	9%	4%
CC1CCCCN1C(=O)C1CCN(c2nc(-c3ccccc3)nc3c2CCC3)CC1 (stereo not drawn)	?	?	.	4µM*	.
COCCN1C(=O)c2[nH]nc(-c3ccccc3O)c2C1c1ccc(OCc2ccccc2)c(OC)c1 (stereo not drawn)	-4%	-103*	?	.	-9%[46.1 µM]
O=C(CSc1nc2c([nH]c3ccccc32)c(=O)n1-c1ccccc1F)Nc1cccc(C(F)(F)F)c1	?	-62*	?	.	.
CCN(CC)c1nc2c(S(=O)(=O)c3ccc(C)cc3)nnn2c2ccsc12	-2%	12	8%[46.1 µM]	.	.
COc1cc(/C=C2/SC(=O)NC2=O)ccc1OC(=O)c1ccco1	-20%	63	18%	2%	1%
CCOc1ccc(CCNC(=O)c2cc3sc(Cl)cc3n2C)cc1OCC	-16%	-10	3%	7.1µM*	?
Cc1cccc(NC(=S)/N=C(\N)Nc2nc(C)c3ccccc3n2)c1	-9%	?	?	4µM*	?
COc1cccc(NC(=O)c2c(C)oc3nc(C)nc(N4CCCC4)c23)c1	-4%	88	?	.	.
COc1ccc2c(c1)c1c(c(=O)n(Cc3ccccc3)c(=O)n1CC(=O)NCc1ccccc1Cl)n2C	-23%	13	7%[46.1 µM]	.	-5%[46.1 µM]
COc1cccc(NC(=O)CSc2c(C)cnc3c2c(=O)n(C)c(=O)n3C)c1	-12%	-14	10%[46.1 µM]	.	.
CC(=O)c1c(C)[nH]c(C(=O)COC(=O)c2ccc3c(=O)n4c(nc3c2)CCC4)c1C	4.5µM*	4	9%	-3%	-3%
CC1=C(C(=O)Nc2cccc(C(=O)NC3CCCC(C)C3C)c2)SCCO1 (stereo not drawn)	-22%	0	.	13µM*	.
CCOc1ccc(C(=O)N(Cc2nc(-c3cccc(C)c3)no2)C(C)C)cc1	-15%	-1	?	.	-10%[46.1 µM]
Cc1nn(-c2ccccc2)c(C)c1NC(=O)COc1ccc([N+](=O)[O-])cc1	?	-7	-17%	-22%	?
COc1ccc(CN(C(=O)c2snc(C(N)=O)c2N)C(C(=O)NC2CCCC2)c2ccc(OC)cc2)cc1 (stereo not drawn)	-3%	-6	?	?	-19%[46.1 µM]
